# Values without a mark were called inactive.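 Rule for the calls, unless noted: active = inhibition at or above 50% at 10 µM; inactive = inhibition below 50%.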
# Biological target: Alpha-2C adrenergic receptor (Homo sapiens) (UniProt P18825)
# Assay: compounds altering alpha2C-coupled GIRK flux – cell-based, HEK293 alpha2C/GIRK1/2, thallium flux, primary screen (AID 624;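 active = fluorescence slope after compound addition differing from the mean of all screened samples at 99.7% confidence, in either direction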;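 note: slope of fluorescence ratio to pre-addition baseline per second over 15 to 24 s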)
# Conditions: thallium flux BTC fluorescence, at 10 µM, actives lie on both sides
# Chain of Alpha-2C adrenergic receptor (Homo sapiens) (P18825 whole entry, looked up): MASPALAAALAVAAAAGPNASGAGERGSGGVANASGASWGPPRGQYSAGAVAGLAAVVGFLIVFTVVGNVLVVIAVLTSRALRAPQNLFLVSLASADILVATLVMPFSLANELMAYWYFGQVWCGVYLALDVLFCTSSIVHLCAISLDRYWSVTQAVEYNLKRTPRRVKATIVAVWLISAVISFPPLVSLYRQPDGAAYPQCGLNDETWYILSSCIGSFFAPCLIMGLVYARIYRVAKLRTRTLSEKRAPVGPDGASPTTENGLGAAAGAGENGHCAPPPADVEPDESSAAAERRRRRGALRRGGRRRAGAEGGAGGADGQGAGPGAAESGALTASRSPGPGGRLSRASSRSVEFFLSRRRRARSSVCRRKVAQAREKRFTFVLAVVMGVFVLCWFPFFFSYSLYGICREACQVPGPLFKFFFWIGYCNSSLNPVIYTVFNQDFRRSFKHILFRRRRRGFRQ
row,Compound,slope
1,Cc1cc(C)n(C(=O)C23CC4CC(CC(C4)C2)C3)n1,0.00607
2,Nc1nc2n(n1)C(c1cccc(Cl)c1)CC(c1ccc(F)cc1)N2 (stereo not given),0.00636
3,O=C(Nc1ccc(N2CCCC2)cc1)c1ccc(Br)o1,0.00868
4,CCOC(=O)c1cccc(NC(=O)C2CCN(S(=O)(=O)c3cccs3)CC2)c1,0.00624
5,CC(=O)C1=C(C)OC(N)=C(C#N)C1c1ccncc1 (stereo not given),0.004
6,O=C(CN1CCN(C2CCCCC2)CC1)Nc1ccccc1-c1ccccc1,0.00596
7,CC1(C)Cc2c(c(=S)nc(-c3ccccc3)n2CCO)CO1,0.006
8,COCCCNC(=O)CC1Oc2ccccc2NC1=O (stereo not given),0.00685
9,CC1(C)CC(=O)CC(C)(C)N1OC(=O)c1ccccn1,0.00619
10,O=C1OC(N2CCN(c3ccccn3)CC2)c2ccccc21 (stereo not given),0.00362
11,c1cncc(-c2nc3c4ccccc4nc(N4CCC(N5CCCCC5)CC4)n3n2)c1,0.00496
12,C=Cn1c(N2CCOCC2)nc2c1c(=O)[nH]c(=O)n2C,0.00579
13,CC(C)(C)C1=Nn2c(nnc2-c2n[nH]c3c2CCC3)SC1,0.00435
14,CCCCc1nc2ccccc2n2cc3c(=O)n(C)c(=O)n(C)c3c12,0.00741
15,O=C(NC1CCCCC1)N(Cc1ccc(F)cc1)Cc1nc2ccccc2c(=O)[nH]1,0.0032
16,Cc1ccc(S(=O)(=O)CC(=O)N2CCCCCC2)cc1,0.0061
17,O=C(NCC1COc2ccccc2O1)c1ccc(NC(=O)c2ccco2)cc1 (stereo not given),0.00329
18,CCOC(=O)N1CCN(Cc2nc3c(c(=O)[nH]c(=O)n3C)n2Cc2cc(C)ccc2C)CC1,0.00433
19,CCOC(=O)N1CCC(N2C(=O)c3ccccc3C2Nc2cccnc2)CC1 (stereo not given),0.00694
20,O=c1/c(=C/c2ccco2)sc2nc(-c3ccccc3Br)nn12,0.00315

row,Compound,slope
1,CCOc1cc(NC(=O)c2ccccn2)c(OCC)cc1NC(=O)CC(C)C,0.00499
2,CC1(C)CC(=O)C=C(NCCN2CCN(C(=O)Nc3ccccc3)CC2)C1,0.0067
3,Cc1ccccc1CN1CCN(C(=O)c2cccc(F)c2)CC1,0.00429
4,Cn1c(=O)[nH]c(=O)c2c1nc(N1CCCCCC1)n2CCCSc1nc2ccccc2o1,0.00527
5,COc1cccc(C2CC(c3ccccc3)n3ncnc3N2)c1 (stereo not given),0.00718
6,C=CCNC(=O)c1ccc(Cl)cc1Cl,0.00715
7,COc1ccccc1NC(=O)NC1(C(=O)N2CCC(O)CC2)CCCCC1,0.00897
8,Nc1scc(-c2ccncc2)c1Cl,0.00535
9,CC1CCCN(S(=O)(=O)c2ccc(C(=O)Nc3nnc(-c4ccccc4Cl)o3)cc2)C1 (stereo not given),0.0065
10,CCOc1ccccc1OCCn1nnc2ccccc21,0.0043
11,COc1ccc(CCN2C(=O)CCC2(C)C(=O)NCc2cccnc2)cc1OC (stereo not given),0.0059
12,COC(=O)c1ccccc1S(=O)(=O)N(CCCO)Cc1cc2c(C)ccc(C)c2[nH]c1=O,0.00564
13,CCCCn1c(CN(C)Cc2ccccc2)nc2c1c(=O)n(C)c(=O)n2C,0.00658
14,CCn1c(SCC(=O)c2ccc(Cl)cc2)nnc1-c1ccoc1C,0.00727
15,Cn1c(=N)c(S(=O)(=O)c2ccccc2)cc2c(=O)n3ccccc3nc21,0.00488
16,CN(CC(=O)N1CCCCC1)S(=O)(=O)c1cccc2cccnc12,0.00551
17,O=C(NCc1ccc2c(c1)OCO2)C1CCC(CNc2c(N3CCCCC3)c(=O)c2=O)CC1 (stereo not given),0.00656
18,Cn1c(=O)c2c(nc(NCC3CCCO3)n2C)n(C)c1=O (stereo not given),0.00331
19,Cc1cc2ccccc2n1CCNC(=O)c1ccc(S(=O)(=O)N2CCOCC2)cc1,0.00522
20,CNC(=O)NCCN1CCCC1=O,0.00479

# Test system: not listed separately
# Assay: blockers of RIG-like receptor reporter activation – cell-based, Sendai virus stimulus, luciferase, 10K MLSCN set, TLR/RLR signaling modifier project, primary screen (AID 602276);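 note: firefly luciferase from ISG56 promoter only with Renilla not read in this screen; 0% = Sendai virus plus DMSO and 100% = medium plus DMSO without virus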
# Conditions: HEK293 RL24 IRF3 luciferase reporter, at 10 µM, hits give high values
row,Compound,inhibition [%]
1,Cc1cc(C)n(C(=O)C23CC4CC(CC(C4)C2)C3)n1,6.1
2,Nc1nc2n(n1)C(c1cccc(Cl)c1)CC(c1ccc(F)cc1)N2 (stereo not given),11.8
3,O=C(Nc1ccc(N2CCCC2)cc1)c1ccc(Br)o1,-34
4,CCOC(=O)c1cccc(NC(=O)C2CCN(S(=O)(=O)c3cccs3)CC2)c1,3.96
5,CC(=O)C1=C(C)OC(N)=C(C#N)C1c1ccncc1 (stereo not given),12.5
6,O=C(CN1CCN(C2CCCCC2)CC1)Nc1ccccc1-c1ccccc1,2.95
7,CC1(C)Cc2c(c(=S)nc(-c3ccccc3)n2CCO)CO1,8.44
8,COCCCNC(=O)CC1Oc2ccccc2NC1=O (stereo not given),14.8
9,CC1(C)CC(=O)CC(C)(C)N1OC(=O)c1ccccn1,-2.81
10,O=C1OC(N2CCN(c3ccccn3)CC2)c2ccccc21 (stereo not given),19.9
11,c1cncc(-c2nc3c4ccccc4nc(N4CCC(N5CCCCC5)CC4)n3n2)c1,24.2
12,C=Cn1c(N2CCOCC2)nc2c1c(=O)[nH]c(=O)n2C,20
13,CC(C)(C)C1=Nn2c(nnc2-c2n[nH]c3c2CCC3)SC1,14.9
14,CCCCc1nc2ccccc2n2cc3c(=O)n(C)c(=O)n(C)c3c12,14.3
15,O=C(NC1CCCCC1)N(Cc1ccc(F)cc1)Cc1nc2ccccc2c(=O)[nH]1,21
16,Cc1ccc(S(=O)(=O)CC(=O)N2CCCCCC2)cc1,-16.3
17,O=C(NCC1COc2ccccc2O1)c1ccc(NC(=O)c2ccco2)cc1 (stereo not given),7.34
18,CCOC(=O)N1CCN(Cc2nc3c(c(=O)[nH]c(=O)n3C)n2Cc2cc(C)ccc2C)CC1,19.2
19,CCOC(=O)N1CCC(N2C(=O)c3ccccc3C2Nc2cccnc2)CC1 (stereo not given),7.61
20,O=c1/c(=C/c2ccco2)sc2nc(-c3ccccc3Br)nn12,16.2

row,Compound,inhibition [%]
1,CCOc1cc(NC(=O)c2ccccn2)c(OCC)cc1NC(=O)CC(C)C,-9.2
2,CC1(C)CC(=O)C=C(NCCN2CCN(C(=O)Nc3ccccc3)CC2)C1,-1.55
3,Cc1ccccc1CN1CCN(C(=O)c2cccc(F)c2)CC1,7.31
4,Cn1c(=O)[nH]c(=O)c2c1nc(N1CCCCCC1)n2CCCSc1nc2ccccc2o1,14.2
5,COc1cccc(C2CC(c3ccccc3)n3ncnc3N2)c1 (stereo not given),5.93
6,C=CCNC(=O)c1ccc(Cl)cc1Cl,0.0277
7,COc1ccccc1NC(=O)NC1(C(=O)N2CCC(O)CC2)CCCCC1,-0.183
8,Nc1scc(-c2ccncc2)c1Cl,-19.6
9,CC1CCCN(S(=O)(=O)c2ccc(C(=O)Nc3nnc(-c4ccccc4Cl)o3)cc2)C1 (stereo not given),22.7
10,CCOc1ccccc1OCCn1nnc2ccccc21,1.2
11,COc1ccc(CCN2C(=O)CCC2(C)C(=O)NCc2cccnc2)cc1OC (stereo not given),8.53
12,COC(=O)c1ccccc1S(=O)(=O)N(CCCO)Cc1cc2c(C)ccc(C)c2[nH]c1=O,2.69
13,CCCCn1c(CN(C)Cc2ccccc2)nc2c1c(=O)n(C)c(=O)n2C,-18.7
14,CCn1c(SCC(=O)c2ccc(Cl)cc2)nnc1-c1ccoc1C,3.62
15,Cn1c(=N)c(S(=O)(=O)c2ccccc2)cc2c(=O)n3ccccc3nc21,-14.3
16,CN(CC(=O)N1CCCCC1)S(=O)(=O)c1cccc2cccnc12,3.62
17,O=C(NCc1ccc2c(c1)OCO2)C1CCC(CNc2c(N3CCCCC3)c(=O)c2=O)CC1 (stereo not given),7.38
18,Cn1c(=O)c2c(nc(NCC3CCCO3)n2C)n(C)c1=O (stereo not given),6.21
19,Cc1cc2ccccc2n1CCNC(=O)c1ccc(S(=O)(=O)N2CCOCC2)cc1,13.5
20,CNC(=O)NCCN1CCCC1=O,9.55

# From PubChem BioAssay
